# Reference: the supplement of paper PMC6555819
# How the values were obtained:
# Assay in all cases: PBM binding z-score (relative to random genomic background probes); higher = stronger binding; sequences stand for … in GC…GCGATTGACAGCGTAGAATGAAGG
# [1] = tested on: FXR:RXRa (NR concentration 270 nM, RXRa partner concentration 90 nM)
# In short: (§1)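 The probes on custom Agilent 4×180K protein-binding microarrays were double-stranded, with 34-nt variable regions bearing direct-repeat seeds, single-nucleotide variants, half-site ablations and random human genomic background sequences. Incubation lasted 1 h with ligand-free nuclear receptor dimers in PBS pH 7.4, 2% milk, 0.02% Triton X-100, 1 mM DTT, 0.2 mg/mL BSA and 0.4 mg/ml salmon testes DNA. Antibodies against each partner (one per run) detected bound dimers, and fluorescence scans were regression-normalized. Binding z-scores take the random background probes as reference.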
# [2] = tested on: LXRa:RXRa (NR concentration 270 nM, RXRa partner concentration 90 nM)
# In short: as §1
# [3] = tested on: LXRa homodimer (NR concentration 270 nM)
# In short: as §1
# [4] = tested on: LXRb:RXRa (NR concentration 270 nM, RXRa partner concentration 90 nM)
# In short: as §1
# [5] = tested on: LXRb homodimer (NR concentration 270 nM)
# In short: as §1
# [6] = tested on: PPARa:RXRa (NR concentration 270 nM, RXRa partner concentration 90 nM)
# In short: as §1
# [7] = tested on: PPARg:RXRa (NR concentration 180 nM, RXRa partner concentration 90 nM)
# In short: as §1
# [8] = tested on: PPARg:RXRa 270nM:90nM, anti-RXR (NR concentration 270 nM, RXRa partner concentration 90 nM)
# In short: as §1
# [9] = tested on: PPARg:RXRa 30nM:10nM, anti-RXR (NR concentration 30 nM, RXRa partner concentration 10 nM)
# In short: as §1
# [10] = tested on: PPARg:RXRa 90nM:30nM, anti-RXR (NR concentration 90 nM, RXRa partner concentration 30 nM)
# In short: as §1
# [11] = tested on: PPARg:RXRa DBDmut IVT, anti-RXR (DBD mutation: RXRa K156A/R161A, NR concentration 270 nM, RXRa partner concentration 90 nM)
# In short: as §1
# [12] = tested on: PPARg:RXRa IVT, anti-PPARg (NR concentration 270 nM, RXRa partner concentration 90 nM)
# In short: as §1
# [13] = tested on: PPARg DBDmut:RXRa IVT, anti-PPARg (DBD mutation: PPARg1 K132A/R137A, NR concentration 270 nM, RXRa partner concentration 90 nM)
# In short: as §1
# [14] = tested on: PPARg DBDmut IVT, anti-PPARg (DBD mutation: PPARg1 K132A/R137A, NR concentration 270 nM)
# In short: as §1
# [15] = tested on: PPARg homodimer (NR concentration 180 nM)
# In short: as §1
# [16] = tested on: PXR:RXRa (NR concentration 270 nM, RXRa partner concentration 90 nM)
# In short: as §1
# [17] = tested on: PXR homodimer (NR concentration 270 nM)
# In short: as §1
# [18] = tested on: RARa:RXR (NR concentration 270 nM, RXRa partner concentration 90 nM)
# In short: as §1
# [19] = tested on: RARa homodimer (NR concentration 270 nM)
# In short: as §1
# [20] = tested on: RARb:RXRa (NR concentration 270 nM, RXRa partner concentration 90 nM)
# In short: as §1
Sequence,PBM binding z-score [1],PBM binding z-score [2],PBM binding z-score [3],PBM binding z-score [4],PBM binding z-score [5],PBM binding z-score [6],PBM binding z-score [7],PBM binding z-score [8],PBM binding z-score [9],PBM binding z-score [10],PBM binding z-score [11],PBM binding z-score [12],PBM binding z-score [13],PBM binding z-score [14],PBM binding z-score [15],PBM binding z-score [16],PBM binding z-score [17],PBM binding z-score [18],PBM binding z-score [19],PBM binding z-score [20]
CCTCGGAGGACAACAGGAGCTCAGAGCTGCCAGA,-0.156,-0.474,-0.523,-0.921,-0.933,-0.767,-0.107,-1,-0.714,-0.999,0.0652,-0.614,-1.06,-2.08,-0.744,-0.836,-0.522,-0.894,-0.387,0.83
ATATGTAGGTTAGTTGGGGTCATTCAGACTAGGC,5,6.61,5.82,5.76,1.94,5.47,5.44,5.32,2.72,4.54,6.81,5.83,2.02,2.15,3.78,6.79,7.04,5.99,2.35,3.21
TCTATGAGTTGAAGGGCAACCGACGAGTCCGTTT,0.419,0.7,-0.373,0.405,-0.437,1.2,0.607,1.51,2.54,2.22,1.46,0.477,-0.166,0.0578,-0.142,0.853,0.0161,0.674,-0.22,1.37
CCGACTGGGGCAAAGGCTACCATACTCAGTACGA,-0.192,-0.314,-0.186,-0.213,-1.35,2.78,6.74,6.84,5.04,6.61,2.79,3.71,-0.0188,-0.284,0.531,-0.487,-0.267,-0.203,-0.204,0.812
CCTTACGGGTCACTCCAAGTTATAGCATCGGAGT,4.3,4.77,0.264,2.99,0.193,4.54,3.18,3.68,1.12,2.66,3.33,3.23,0.816,0.0314,3.25,2.57,0.296,3.32,1.47,3.56
CCTAGTTGATCAGGAGGTCACACACCGGATATGA,3.48,3.95,3.16,3.71,1,4.19,2.24,2.78,1.24,1.99,0.771,2.22,0.83,0.641,4.38,4.62,1.79,5.02,2.57,3.46
CGTCAAACTTCAAGGTAACGTAACAGAAAGCAGC,0.471,0.1,0.0122,0.289,0.209,0.32,0.645,0.119,0.337,0.21,0.101,0.749,0.373,0.926,0.291,0.178,0.193,0.544,-0.134,0.507
CCGCCTGGGGCAGAAAGGTTACCATACCATCCGG,0.138,0.416,-0.112,0.678,-1.32,1.59,0.804,1.25,-0.385,0.357,-0.75,-0.444,-1.12,-1.51,0.297,0.861,-0.276,1.49,-0.241,1.83
GTACCAAGGTGAATAGGTCGTTCATGAGTAGGCG,0.8,1.02,0.137,0.601,-0.594,2.17,1.4,1.69,0.0443,0.958,1.96,2.71,0.421,-1.06,0.765,0.908,-0.0414,1.62,-0.236,2.12
CGTCCAAGGTCAGTGCTAGGTCAGTGAAAGCATT,4.03,3.44,0.709,2.75,-0.278,3.28,1.44,2.57,0.1,1.31,2.24,2.77,-0.328,-1.29,3.27,3.4,0.647,4.37,0.898,4.79
CAAACTAGGTCAAGAGGTCCAAGTCCGCTTCCCG,3.7,2.26,0.265,1.6,0.102,4.52,7.57,6.68,4.65,6.56,8.55,8.32,1.57,0.903,1.86,1.58,0.285,2.21,0.1,4.02
CCTCGTAGGACAGAAGGTCAGAGCTGTCCGCTTT,1.05,1.85,0.197,1.35,-0.387,2.11,-0.00358,1.14,-0.551,0.426,0.395,0.358,-0.69,-1.03,1.25,1.47,-0.0848,2.1,-0.0313,3.02
AGAATGAGCTTAAGATCAGGGAAACAGAATACAT,-0.576,-0.745,-0.372,-0.637,-0.597,-0.434,0.541,-0.0832,0.137,0.036,-0.826,-0.493,0.133,0.568,-0.142,-0.393,-0.0876,0.0208,-0.0937,-0.502
CAAACTAGGTCACCGGAAGGTCTAAGTCCGCATG,3.99,3.38,0.494,2.73,0.609,5.3,8.5,7.22,4.98,6.82,8.57,9.1,1.59,1.51,2.47,2.44,0.0604,3.02,0.862,4.37
